GLP-1R agonist = activates the human GLP-1 receptor; P43220; HEK293 GLP-1R CRE-luciferase, luminescence, 4-6 h; cells express a hypersensitive GLP-1R form; Potency, µM (titrated, usually from 45.6 µM), most hits filed as activators; actives 0.007% (n = 380,000)
Target sequence (P43220 whole entry, looked up): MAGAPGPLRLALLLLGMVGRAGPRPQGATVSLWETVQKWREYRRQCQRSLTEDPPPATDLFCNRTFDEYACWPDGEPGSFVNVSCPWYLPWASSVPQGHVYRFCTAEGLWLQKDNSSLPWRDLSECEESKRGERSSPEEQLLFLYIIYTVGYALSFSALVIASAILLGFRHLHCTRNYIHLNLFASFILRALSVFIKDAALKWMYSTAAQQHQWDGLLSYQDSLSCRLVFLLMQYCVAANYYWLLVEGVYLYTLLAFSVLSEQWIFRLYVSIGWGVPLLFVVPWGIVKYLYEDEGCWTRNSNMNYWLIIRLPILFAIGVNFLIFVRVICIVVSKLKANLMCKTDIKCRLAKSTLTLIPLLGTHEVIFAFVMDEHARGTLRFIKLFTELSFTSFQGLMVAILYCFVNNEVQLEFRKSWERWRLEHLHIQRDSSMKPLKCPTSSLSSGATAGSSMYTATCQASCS
HEK293 tox = cytotoxicity in counter-screen for GLP-1R inverse agonists | HEK293 cAMP-luciferase reporter cells, luminescence, 24 h | Potency, µM (doses to about 38.3 µM), most hits filed as inhibitors | actives 0.13% (n = 410,000);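 note: loss of luciferase light is scored as toxicity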
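Quantitative HTS format, 1536 wells, 200 cells/uL seeded. Compounds: 23 nL, 24 h, 37 °C. Detection: luciferase reagent, luminescence at 12 min RT; decreased signal taken as cytotoxic.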
GLP1R inv ag = inverse agonists of human GLP-1 receptor; HEK293 GLP-1R CRE-luciferase, luminescence, 24 h; GLP-1R form is constitutively active; Potency, µM (highest dose often 38.3 µM), usual class: inhibitors; actives 1.6% (n = 410,000); AID 624417; note: nearly all actives have a fitted effect of over 55% in size
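Inverse agonism was detected as reduced cAMP-driven luciferase luminescence after 24 h compound treatment. The cells were HEK293 clones expressing constitutively active human GLP-1R with the reporter. Reporter-only and GPR119 cell lines served as counterscreen controls.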
PTHR1 ag = agonists of human PTHR1 parathyroid hormone receptor; Q03431; actives 0.075% (n = 410,000); Potency, µM (doses to about 115 µM), hits mostly activators; HEK293 GP2 PTHR1 cells, GloSensor cAMP luminescence, 1 h; note: nearly all actives have a fitted effect of over 55% in size
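HEK-293-derived GP2 cells expressing PTHR1 and a GloSensor cAMP reporter, 3,000/well, plated overnight, given luciferin plus IBMX (each 0.5 mM as added) for 1 h at 37 °C, then compound for 1 h at 37 °C. Luminescence was read after 15 min at room temperature.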
Numbers stand for hits; – = inactive; ? = inconclusive; · = no result shown. Sampled rows, rich in hits. Any-hit rate of the full collection: about 1.7%. Calls come from the whole dose curve; as a rule, active = well fitted curve in the direction sought with a large enough effect; inconclusive = small, poorly fitted or top-dose-only effect, or another doubt; inactive = no such curve, though single readings can be large; an effect the other way counts as inactive or inconclusive.

SMILES | GLP-1R agonist | HEK293 tox | GLP1R inv ag | PTHR1 ag
Cc1ccc(C)c(S(=O)(=O)NCc2ccc(C(=O)N3CCC(Cc4ccccc4)CC3)cc2)c1 | – | – | 10µM | –
COc1ccc2c(c1)C1=NN(/C(C)=C/C(C)=O)C(c3ccc(F)cc3)C1CC2 (stereo not given) | – | – | – | –
CCN(c1ccc(C)cc1C)S(=O)(=O)c1nnc(NC(=O)c2ccccc2OC)s1 | · | – | ? | –
COc1ccccc1NC(=O)c1ncoc1-c1ccco1 | · | – | – | –
CCCCC(=O)NC(c1ccco1)c1c(O)ccc2ccccc12 (stereo not given) | – | – | 8.9µM | –
O=C(CC(c1ccccc1)c1cc(Br)ccc1O)N1CCCCC1 (stereo not given) | – | – | 10µM | –
CC(=O)Nc1nonc1-c1nnc(SCC(=O)Nc2ccc(C)c(Cl)c2)n1-c1ccccc1 | · | – | – | –
CN(C)C/C=C/C(O)(c1ccccc1)c1ccccc1 | – | – | – | –
CN1C(=O)/C(=C/c2ccccc2OCc2cccc(F)c2)N(C)C1=S | – | – | 5.6µM | –
O=C(NCCc1c[nH]c2ccccc12)C(=O)c1c[nH]c2ccccc12 | – | – | 4.47µM | –
Cc1ccc(NC(=O)CN(C)C(=O)Cc2ccc(Cl)cc2Cl)cc1 | – | – | ? | –
CCCCCOc1ccc(C2SC(=O)NC2=O)cc1OCC (stereo not given) | – | · | · | ·
Cc1cccc2c1-c1sc(C(=O)N3CCN(c4ccccc4)CC3)cc1CO2 | · | – | – | –
C=CCNC(=O)c1c(CSc2ccccc2)noc1C(=O)NCc1ccccc1 | – | – | – | –
CN(C)C(=O)CN1C(=O)NC2(CCCc3ccccc32)C1=O (stereo not given) | – | – | – | ?
CC(=O)OCC(=O)[C@@]1(O)[C@H](C)C[C@H]2C3C[C@H](F)C4=CC(=O)C=CC4(C)C3[C@@H](O)CC21C (stereo not given in full) | – | · | · | ·
CCOc1ccc(/C=N/NC(=O)Cc2csc(Nc3cccc(C(F)(F)F)c3)n2)c(OCC)c1 | – | – | ? | –
O=C(Nc1nc(-c2ccc(F)c(F)c2)cs1)c1cc([N+](=O)[O-])ccc1N1CCOCC1 | – | – | – | –
ON=C1c2cc(OCCN3CCCCC3)ccc2-c2ccc(OCCN3CCCCC3)cc21 | – | 3.55µM | 12.6µM | –
CCN(Cc1ccccc1)C(=O)c1ccc(CS(=O)c2ccccc2C)o1 (stereo not given) | – | – | 10µM | –
CN(CCOc1ccc(Cl)cc1)C(=O)c1cccc(S(=O)(=O)N2CCN(c3ccc(F)cc3)CC2)c1 | – | – | 3.98µM | –
CN1CCN(S(=O)(=O)c2ccc(N3CCN(S(=O)(=O)/C=C/c4ccccc4)CC3)nc2)CC1 | – | – | 7.94µM | –
Cc1ccc(CNc2oc(-c3ccco3)nc2S(=O)(=O)c2ccccc2)cc1 | – | – | 10µM | –
CCCCOc1ccc(C(=O)NCCS(=O)(=O)N2CCN(c3ccccc3OC)CC2)cc1 | · | – | 10µM | –
CN1CCN(CCCNC(=O)c2ccc3c(c2)N(Cc2ccc(F)cc2)CCS3)CC1 | – | – | 5.6µM | –
SMILES | GLP-1R agonist | HEK293 tox | GLP1R inv ag | PTHR1 ag
Cc1cccc(-n2ncc3c(NC4CCCCC4)ncnc32)c1 | – | – | ? | –
COC(=O)CN1C(=O)CSc2ccc(S(=O)(=O)Nc3cccc(C)c3)cc21 | · | – | – | –
COc1cccc(NC(=O)Nc2ccc(C(C)(C)C)cc2)c1 | – | – | 6.3µM | –
CC1CC(C)CN(c2ncnc3c2cnn3Cc2ccc(Cl)cc2)C1 (stereo not given) | – | – | 2µM | –
CC1=C(C(=O)N2CCCCC2)C(c2cccc(Cl)c2)n2c(nc3ccccc32)N1 (stereo not given) | – | – | – | –
O=C(COc1ccc(F)cc1)Nc1ccc2nc(SCC(=O)N3CCOCC3)sc2c1 | · | – | – | –
CSCCC(NC(=O)[C@H](Cc1c[nH]c2ccccc12)NC(=O)CNC(=O)[C@H](CCSC)NC(=O)[C@H](Cc1ccc(OS(=O)(=O)O)cc1)NC(=O)[C@@H](N)CC(=O)O)C(=O)N[C@@H](CC(=O)O)C(=O)N[C@@H](Cc1ccccc1)C(N)=O (stereo not given in full) | – | · | · | ·
Cc1cc(C)n2nc(N)c(N=Nc3ccccc3)c2n1 | – | 10µM | – | –
O=C(NCCCN1CCCC1)c1ccc2c(c1)N(Cc1ccccc1F)C(=O)c1ccccc1S2=O (stereo not given) | – | – | 8.9µM | –
Cc1ccccc1NC(=O)N1CCC(CN2CCCC2)CC1 | · | – | – | –
N/C(Cc1ccccc1)=N\OC(=O)c1cccc2ccccc12 | ? | 10µM | 13µM | –
COc1ccc(N(Cc2cccs2)C(=O)COc2ccc([N+](=O)[O-])cc2)cc1 | · | – | ? | –

Screening data (PubChem BioAssay)
